# Source: PubChem BioAssay
# In the library only some 3.6% were active in any assay of this set; here they are far more common.
# Wnt bcat act: activators of Wnt/beta-catenin signaling; activation, % at 9.35 µM; AID 743398; hit rate 1.2% among 300,000; Wnt/beta-catenin reporter cell assay, activator, plate reader; in the data active = activation above about 30%, passing the limit was not always enough; inconclusive = no clear call, values can overlap the other calls;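 note: 0% = neutral control wells and 100% = positive control wells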
# esBAF inh: SWI/SNF esBAF complex inhibition | mouse ES cells, Bmi1-luciferase knock-in reporter, 24 h; 100% = twice the neutral-well signal | reporter increase, % at 12.5 µM | hit rate 2% among 350,000; in the data active = activation above about 40%; inconclusive = no clear call, values can overlap the other calls;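 note: 0% = median of the plate's neutral control wells and 100% = double that signal; a rise in the Bmi1 reporter signal indicates esBAF inhibition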
# PHOSPHO1 inh: inhibitors of human PHOSPHO1 phosphatase; hit rate 1.1% among 290,000; Q8TCT1; AID 1565; recombinant PHOSPHO1, absorbance phosphatase assay; inhibition, % at 13.3 µM; in the data active = inhibition above about 60%
# Target sequence (Q8TCT1 whole entry, looked up): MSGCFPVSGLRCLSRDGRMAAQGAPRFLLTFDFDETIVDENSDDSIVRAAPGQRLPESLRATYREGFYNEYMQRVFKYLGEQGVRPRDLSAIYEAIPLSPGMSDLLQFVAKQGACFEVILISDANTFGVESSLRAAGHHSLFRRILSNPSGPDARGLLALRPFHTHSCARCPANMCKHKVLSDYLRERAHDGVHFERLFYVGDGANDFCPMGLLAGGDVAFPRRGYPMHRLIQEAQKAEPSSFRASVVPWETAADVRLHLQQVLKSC
# A3G deaminase: blocks human APOBEC3G single-stranded DNA deamination; Q9HC16; recombinant A3G, ssDNA deamination FAM/TAMRA fluorescence; inhibition, % at 20 µM; hit rate 0.28% among 330,000; AID 493012;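 active = inhibition of at least 40% at 20 µM, with no more than 30% in the related APOBEC3A deaminase screen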;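 note: plate controls were DMSO wells with A3G for no effect and wells lacking A3G enzyme for full effect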
# APOBEC3A inh: blocks human APOBEC3A ssDNA deamination. AID 493011. recombinant A3A, FAM/TAMRA ssDNA deamination fluorescence. hit rate 0.41% among 330,000. inhibition, % at 20 µM;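 active = at least 40% inhibition at 20 µM here, with at most 30% in a related deaminase screen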;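 note: plate controls were A3A with DMSO for no effect and wells lacking A3A enzyme for full effect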
# Target sequence (P31941 whole entry, looked up): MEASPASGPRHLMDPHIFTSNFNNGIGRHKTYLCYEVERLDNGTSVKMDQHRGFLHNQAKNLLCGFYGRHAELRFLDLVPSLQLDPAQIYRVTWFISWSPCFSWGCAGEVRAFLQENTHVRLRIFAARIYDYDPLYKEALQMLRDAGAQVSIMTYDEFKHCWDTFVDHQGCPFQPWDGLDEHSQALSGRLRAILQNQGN
# MITF act: increases MITF-driven TRPM1 promoter luciferase signal; SK-MEL-5 TRPM1-promoter luciferase, 24 h; % of positive control, neutral wells = 0; activation, % at 12.5 µM; hit rate 0.75% among 300,000;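 active = mean activation of at least 80% with every replicate also reaching 80%; inconclusive = mean reaches 80% but some replicate falls short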;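 note: 0% = neutral control wells and 100% = parthenolide positive control wells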
# * hit, by the source's call; ? = inconclusive; nt = no result given; ! = not active in a repeat.
SMILES,Wnt bcat act,esBAF inh,PHOSPHO1 inh,A3G deaminase,APOBEC3A inh,MITF act
COc1ccc(-c2ccc3n(c2=O)C[C@H]2[C@H](CO)[C@@H](C(=O)N4CCCCC4)[C@@H]3N2C)cc1,nt,10,nt,nt,nt,nt
Cc1cccc(-n2c(O)c(C=Nc3cccc(O)c3)c3ccccc3c2=O)n1,4,4,0,-8,-6,1
C[C@@H]1CN([C@@H](C)CO)C(=O)c2c(c3ccccc3n2C)-c2ccccc2CO[C@@H]1CN(C)C(=O)C1CC1,nt,-1,nt,nt,nt,nt
COc1ccc(S(=O)(=O)N2CCOCC2)cc1NC(=O)c1ccc2c(c1)OCCO2,40*,3,47,-7,2,-2
COc1ccc(S(=O)(=O)Nc2cccc3c2O[C@@H](CN(C)S(=O)(=O)c2ccc(Cl)cc2)[C@@H](C)CN([C@H](C)CO)C3=O)cc1,nt,7,nt,nt,nt,nt
O=C1CC(=O)N(Cc2ccco2)C(=S)N1,nt,nt,89*,93,99,-5
COc1cccc(S(=O)(=O)Nc2ccc3c(c2)C(=O)N(C)[C@H]2CC[C@H](CC(=O)O)O[C@H]2CO3)c1,nt,9,nt,nt,nt,nt
C[C@@H](NC(=O)C[C@@H]1CC[C@@H](NC(=O)Nc2ccc3c(c2)OCO3)[C@H](CO)O1)c1ccccc1,nt,-5,nt,nt,nt,nt
CCn1nc(C(=O)NNC(=O)c2ccccc2)c2ccccc2c1=O,12,46*,nt,-11,-5,29
Cc1ccnc(NC(=O)Nc2ccc(Br)cc2Cl)c1,39*,nt,37,-3,1,17
C=CCn1cccc(C(=O)Nc2ccc(C)cc2)c1=O,2,39,10,-5,-4,nt
O=c1[nH]c(SCc2cccc(Cl)c2)nc2ccccc12,0,nt,-26,0,1,2
O=C(NNC(=O)c1ccccc1F)c1cccc(-n2cccc2)c1,-3,45*,nt,61,94,39
C[C@@H]1CN([C@H](C)CO)S(=O)(=O)c2ccc(-c3ccccc3)cc2O[C@H]1CN(C)S(=O)(=O)c1ccccc1F,nt,5,nt,nt,nt,nt
COc1ccc(Nc2oc(-c3ccccc3)nc2C#N)cc1,24,47*,20,-10,-2,61
Cc1ccc(-c2cnc3c(c2)C(=O)N([C@@H](C)CO)C[C@H](C)[C@@H](CN(C)CC2CCOCC2)O3)cc1,nt,1,nt,nt,nt,nt
Clc1ccccc1C1=Nn2c(nnc2-c2ccncc2)SC1,nt,-25,26,nt,nt,26
COc1ccc(-c2ccc(-c3noc(C)n3)c(OC)n2)cc1,nt,?,20,-7,-5,91*
CCn1nnnc1SCC(=O)c1ccc2c(c1)OCCO2,12,?,22,-2,2,16
Nc1ccccc1C#Cc1ccccc1,39*,69*,33,-5,-2,133*
CCOc1ccc(-c2nc(CSc3nnc(N)s3)cs2)cc1,nt,49*,3,-1,-6,79
O=C(Nc1cc(Cl)ncn1)c1ccccc1,2,nt,nt,-7,-4,nt
Cc1cc(C)cc(NC(=S)Nc2ccccn2)c1,-6,nt,-6,-3,-4,5
Cc1noc(C)c1S(=O)(=O)N(C)C[C@@H]1OCCCC[C@H](C)Oc2ccc(NC(=O)CCCN(C)C)cc2C(=O)N([C@H](C)CO)C[C@@H]1C,nt,2,nt,nt,nt,nt
O=C(COC(=O)c1ccc(F)c(S(=O)(=O)N2CCCCC2)c1)NCc1ccc(F)cc1,40*,-2,4,-7,-3,8
SMILES,Wnt bcat act,esBAF inh,PHOSPHO1 inh,A3G deaminase,APOBEC3A inh,MITF act
Cn1c(=NC(=O)c2ccccc2[N+](=O)[O-])sc2cccc(F)c21,?,24,15,0,5,100*
Cc1cc(N=Nc2ccccc2)cc(C)c1NC(=O)C(F)(F)F,43*,nt,nt,nt,nt,107*
O=C(CNC(=O)c1ccccc1F)c1ccccc1,38*,-14,19,-7,-5,nt
COc1cc(Cl)ccc1OCc1cc(C(=O)N2C[C@H]3CC[C@H]2C3)no1,-1,63*,43,2,3,55
CC(=O)c1cccc(NC(=O)c2csc3c2CCCCC3)c1,12,nt,-3,-2,9,15
COc1ccccc1S(=O)(=O)N[C@@H]1CC[C@@H](CCNC(=O)C2CCOCC2)O[C@H]1CO,nt,-5,nt,nt,nt,nt
CCCN1[C@@H]2c3ccc(-c4ccccc4)c(=O)n3C[C@H]1[C@H](CO)[C@H]2C(=O)NCC,nt,2,nt,nt,nt,nt
Cc1cc(C(=O)N(C)Cc2ccc(Br)cc2)no1,-4,1,85*,1,3,7
COc1ccc(CN(C)C[C@@H]2OCCCC[C@H](C)Oc3ccc(NC(=O)c4ccncc4)cc3C(=O)N([C@H](C)CO)C[C@H]2C)cc1,nt,-3,nt,nt,nt,nt
COc1ccc(C)cc1-n1nnnc1SCc1nc2ccccc2s1,24,57*,16,-2,0,nt
CN1c2ccc(Br)cc2[C@H]2[C@H](CCN2C(=O)C2CC2)[C@H]1CO,nt,-2,nt,nt,nt,nt
O=C1/C(=C\c2ccco2)SC(=S)N1C1CCS(=O)(=O)C1 (stereo unspecified),18,nt,-111,20,35,nt
O=C(Nc1ccnn1C1CCN(Cc2cc3ccccc3[nH]2)CC1)C1CCOC1 (stereo unspecified),1,2,8,1,2,2
C=CCn1cccc(C(=O)Nc2ccc(C)c(C)c2)c1=O,?,49*,42,2,4,72
CCOC(=O)c1ccc(N2C(=O)CC(Sc3nnc(C)s3)C2=O)cc1 (stereo unspecified),0,-3,100*,22,-5,3
C[C@H]1CCCCO[C@H](CN(C)C(=O)c2ccncc2)[C@@H](C)CN([C@@H](C)CO)C(=O)c2cc(NS(=O)(=O)c3ccc(Cl)cc3)ccc2O1,nt,1,nt,nt,nt,nt
COc1ccc(-c2csc(N3CCC(c4ccccc4)C3)n2)cc1 (stereo unspecified),-4,nt,-5,-3,0,66
CC(=O)Nc1ccc(-c2csc(NCCc3ccccc3)n2)cc1,3,47*,-44,2,0,nt
c1ccc(COc2ccc3nocc3c2)cc1,32*,104*,nt,-7,-6,117*
O=C(CSc1ncnc2ccccc12)N1CCNC1=O,14,42*,nt,-4,0,25
O=C(Nc1cccc(-c2ccc(N3CCCCC3)nn2)c1)c1ccco1,0,7,nt,0,0,38
Cc1ccc(-c2nc(N)n(C(=O)c3cccnc3)n2)cc1,9,43*,-7,-2,-1,nt
CCCS(=O)(=O)c1c(S(=O)(=O)CCC)c2ccc(C(N)=O)cn2c1C(=O)OC,nt,nt,10,-4,-1,-3
O=C(/C=C\c1ccco1)NC(=S)Nc1ccccc1O,16,nt,24,1,8,88*
NC(=O)c1ccc(NC(=O)c2ccc3c(c2)OCO3)cc1,-1,22,-3,-4,-4,88*
Cn1c(C(=O)NCc2ccccc2)cc2oc3ccccc3c21,10,59*,18,1,0,44
Cc1ccccc1-c1cnc(C(O)c2ccc(F)cc2)[nH]1 (stereo unspecified),1,nt,nt,nt,nt,nt
COc1ccccc1/C=C/c1ccc2cccc(O)c2n1,27,67*,46,-3,1,5
